# Legend:
# Assay in all cases: thermal shift delta Tm vs DMSO control; higher = stronger stabilization (binding)
# Conditions in all cases: 12.5 µM; protein concentration 2 µM
# [1] = system: LOC_OS02G45750-cb003
# Procedure, shortened: (§1)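 The melting temperature shift given here is a triplicate mean, measured against protein that received only DMSO. Melting temperatures came from Boltzmann fits of differential scanning fluorimetry data on E. coli-expressed, purified rice kinase domain constructs. Each 19.5 μl well contained 2 μM kinase, 100 mM potassium phosphate pH 7.5, 150 mM NaCl, 10% glycerol, 5 × SYPRO Orange and compound in DMSO. Plates were scanned from 25°C to 95°C at 0.05°C/s.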
# [2] = system: LOC_OS02G54510-cb004
# Procedure, shortened: as §1
# [3] = system: LOC_OS03G04050-cb001
# Procedure, shortened: as §1
# [4] = system: LOC_OS03G12390-cb001
# Procedure, shortened: as §1
# [5] = system: LOC_OS03G27990-cb004
# Procedure, shortened: as §1
# [6] = system: LOC_OS03G50450-cb001
# Procedure, shortened: as §1
# [7] = system: LOC_OS03G50810-cb003
# Procedure, shortened: as §1
# [8] = system: LOC_OS04G35114-cb001
# Procedure, shortened: as §1
# [9] = system: T1, LOC_OS04G38480-cb003
# T1 sequence (whole entry): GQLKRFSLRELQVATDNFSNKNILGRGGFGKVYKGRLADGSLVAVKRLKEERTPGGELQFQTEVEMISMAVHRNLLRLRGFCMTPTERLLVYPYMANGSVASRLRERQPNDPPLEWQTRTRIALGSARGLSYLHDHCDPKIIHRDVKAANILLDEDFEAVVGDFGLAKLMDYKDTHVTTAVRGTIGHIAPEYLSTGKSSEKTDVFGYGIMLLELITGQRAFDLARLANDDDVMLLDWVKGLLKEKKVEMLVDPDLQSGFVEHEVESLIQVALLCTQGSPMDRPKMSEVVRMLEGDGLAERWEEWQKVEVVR
# Procedure, shortened: as §1
# [10] = system: T2, LOC_OS04G41100-cb001
# T2 sequence (whole entry): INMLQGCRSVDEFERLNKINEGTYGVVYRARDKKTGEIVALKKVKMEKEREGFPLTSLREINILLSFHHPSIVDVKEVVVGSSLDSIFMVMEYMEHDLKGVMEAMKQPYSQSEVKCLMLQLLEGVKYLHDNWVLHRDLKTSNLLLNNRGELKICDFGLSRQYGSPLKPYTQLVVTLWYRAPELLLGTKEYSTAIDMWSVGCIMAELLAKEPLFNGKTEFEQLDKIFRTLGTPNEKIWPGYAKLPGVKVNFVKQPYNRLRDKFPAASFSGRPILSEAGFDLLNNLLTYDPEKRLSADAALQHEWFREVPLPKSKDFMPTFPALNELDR
# Procedure, shortened: as §1
# [11] = system: LOC_OS04G57630-cb004
# Procedure, shortened: as §1
# [12] = system: LOC_OS05G07850-cb002
# Procedure, shortened: as §1
# [13] = system: LOC_OS05G16824-cb004
# Procedure, shortened: as §1
# [14] = system: LOC_OS05G28520-cb001
# Procedure, shortened: as §1
# [15] = system: LOC_OS05G30820-cb001
# Procedure, shortened: as §1
# [16] = system: LOC_OS05G43570-cb004
# Procedure, shortened: as §1
# [17] = system: LOC_OS06G16330-cb003
# LOC_OS06G16330-cb003, sequence (as listed by the source): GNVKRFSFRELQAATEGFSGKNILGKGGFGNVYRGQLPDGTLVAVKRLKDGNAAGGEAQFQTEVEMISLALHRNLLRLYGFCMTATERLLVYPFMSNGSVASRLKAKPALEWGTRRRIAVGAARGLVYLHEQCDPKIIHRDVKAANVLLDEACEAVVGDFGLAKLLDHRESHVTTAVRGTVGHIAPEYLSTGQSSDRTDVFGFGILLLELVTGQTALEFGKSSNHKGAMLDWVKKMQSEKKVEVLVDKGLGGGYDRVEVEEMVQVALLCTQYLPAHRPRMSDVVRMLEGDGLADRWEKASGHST
# Procedure, shortened: as §1
# [18] = system: T3, LOC_OS06G22820-cb001
# T3 sequence (whole entry): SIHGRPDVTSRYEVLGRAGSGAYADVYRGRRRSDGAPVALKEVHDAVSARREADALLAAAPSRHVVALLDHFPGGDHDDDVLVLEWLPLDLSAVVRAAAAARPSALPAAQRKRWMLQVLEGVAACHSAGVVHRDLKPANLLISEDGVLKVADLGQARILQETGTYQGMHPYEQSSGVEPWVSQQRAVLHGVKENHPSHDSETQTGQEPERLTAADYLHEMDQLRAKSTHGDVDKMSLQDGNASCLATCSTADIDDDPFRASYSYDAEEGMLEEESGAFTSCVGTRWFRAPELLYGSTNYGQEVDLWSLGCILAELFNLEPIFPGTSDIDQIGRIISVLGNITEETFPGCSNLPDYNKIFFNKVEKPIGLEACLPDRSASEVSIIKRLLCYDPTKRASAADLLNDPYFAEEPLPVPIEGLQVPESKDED
# Procedure, shortened: as §1
# [19] = system: LOC_OS07G06570-cb004
# Procedure, shortened: as §1
# [20] = system: LOC_OS07G07230-cb001
# Procedure, shortened: as §1
SMILES,thermal shift delta Tm [1] [°C],thermal shift delta Tm [2] [°C],thermal shift delta Tm [3] [°C],thermal shift delta Tm [4] [°C],thermal shift delta Tm [5] [°C],thermal shift delta Tm [6] [°C],thermal shift delta Tm [7] [°C],thermal shift delta Tm [8] [°C],thermal shift delta Tm [9] [°C],thermal shift delta Tm [10] [°C],thermal shift delta Tm [11] [°C],thermal shift delta Tm [12] [°C],thermal shift delta Tm [13] [°C],thermal shift delta Tm [14] [°C],thermal shift delta Tm [15] [°C],thermal shift delta Tm [16] [°C],thermal shift delta Tm [17] [°C],thermal shift delta Tm [18] [°C],thermal shift delta Tm [19] [°C],thermal shift delta Tm [20] [°C]
C[C@]1(O)C[C@@H](c2nc(-c3ccc4ccc(-c5ccccc5)nc4c3)c3c(N)nccn32)C1 [Linsitinib (OSI-906)],0.76,0.75,0.57,0.37,0.12,0.28,0.6,3.89,1.28,0.85,0.91,1.48,1.1,0.92,0.67,0.81,0.92,0.94,1.13,0.34
CC(C)=CC[C@@H](O)C1=CC(=O)c2c(O)ccc(O)c2C1=O [Shikonin],0,-0.56,0.62,-4.26,-2.32,-1.22,0,3.21,-2.82,-0.35,-1.93,-1.47,-0.18,1.58,0.18,0.09,-1.68,-0.26,7.3,0.21
Cc1csc(-c2nnc(Nc3ccc(Oc4ncccc4-c4ccnc(N)n4)cc3)c3ccccc23)c1,1.33,0.9,0.3,0.26,0.96,0.26,0.96,1.18,2.54,1.68,0.49,6.74,1.04,0.38,0.85,0.03,3.12,0.66,0.09,0.17
CNC(=O)c1ccccc1Nc1cc(Nc2ccc(N3CCOCC3)cc2OC)ncc1C(F)(F)F,5.48,0.23,0.62,7.78,3.73,0.25,1.97,6.3,3.08,0.19,3.79,7.4,9.96,1.03,3.54,0.9,6.99,0.82,1.56,0.72
COc1ccc(COc2cc3oc(=O)c4cc(C(C)O)ccc4c3cc2OC)cc1 (stereo not given) [Palomid 529 (P529)],-0.8,0.29,0.37,-0.47,0.35,0.19,0.52,0.78,1.4,0.32,0.55,0.39,-3.05,0.84,0.78,0.66,0.23,0.68,0.97,0.03
Cn1cc(-c2cnn3c(N)c(Br)c([C@@H]4CCCNC4)nc23)cn1,2.88,0.55,0.3,0.78,0.85,0.38,1.12,1.17,2.62,0.97,0.1,6.22,4.78,0.02,0.27,0.29,7.12,0.34,0.75,0.55
N[C@@H]1CCCN(c2c(/C=C3\SC(=O)NC3=O)cccc2-c2ccccc2)C1,0.09,-0.11,0.23,-0.15,0.47,0.53,0.13,0.97,0.39,0.61,0.42,2.29,-1.84,0.64,0.34,-0.01,-0.21,0.41,1.48,0.3
Cc1ncc(CCCN(C)C)cc1Nc1ncc2c(n1)-c1ccc(C(F)(F)F)cc1NC(=S)C2,1.25,0.09,0.4,3.03,0.91,0.13,0.62,0.02,0.51,0.47,-0.2,-0.13,3.13,0.71,0.52,0.48,0.15,0.79,1.65,0.32
CC1Oc2cc(cnc2N)-c2c(nn(C)c2C#N)CN(C)C(=O)c2ccc(F)cc21 (stereo not given),1.05,0.8,0.3,6.42,0.12,-0.13,0.66,0.69,2.3,0.38,0.38,2.16,-1.64,0.23,0.66,0.83,10.9,0.16,0.86,0.75
S=C(NCc1ccc2c(c1)OCO2)N1CCN(c2ncnc3c2oc2ccccc23)CC1 [Amuvatinib (MP-470)],0.86,-2.11,0.55,0.66,0.56,0.69,0.68,-0.04,0.39,0.47,0.4,1.46,-4.2,0.42,0.8,0.49,1.01,0.7,0.32,0.06
COc1cc2ccc(=O)oc2cc1O [Scopoletin],0.7,0.13,0.44,0.02,0.3,0.69,0.22,0.41,0.05,0.47,-0.06,0.76,2.23,-0.1,0.06,-0.08,-0.43,0.22,1.13,0.87
Cc1cc(C(C)Nc2ccccc2)c2nc(N3CCOCC3)cc(=O)n2c1 (stereo not given),-0.62,0.09,0.44,-0.12,0.21,0.33,-0.02,0.33,0.36,0.33,-0.32,0.35,-2.9,0.25,0.38,0.22,0.32,0.59,0.64,0.53
CNC(=O)CN1CCC(Oc2cc3c(Nc4cccc(Cl)c4F)ncnc3cc2OC)CC1 [Sapitinib (AZD8931)],0.58,0.5,-0.02,0.79,0.05,0.05,0.22,3.22,0.11,0.35,0,3.04,-12,-0.17,0.6,0.17,1.14,0.37,0.48,-0.24

# — the supplement of paper PMC9694430
